Measured values published in the supplement of paper PMC11417369.
± gives the standard deviation of the averaged measurements. Whole data set: some 25,000 sequences, median “ln(normalized median fluorescence intensity)” near 8.9, cut for the highest 2% near 10. Shown is part of a subset that was picked to be rich in the highest values.

What follows are sequences tested on PfAP2-LT AP2 domain (GST-tagged) (assay: gcPBM binding intensity (ln(normalized median fluorescence intensity)); higher = stronger DNA binding).
In short: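 The highest Masliner-normalised natural-log median intensity across replicate spots of either probe orientation is reported as binding intensity. GST-tagged P. falciparum DNA-binding domains expressed in E. coli were applied for 1 h to an Agilent 4 × 180k array of primer-extended double-stranded 36-bp intergenic genomic probes plus negative controls, and bound protein was detected with Alexa488 anti-GST antibody and scanned at 488 nm.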

Row | Sequence | gcPBM binding intensity (ln)
1 | ATACAGAAAAAAAACACACACACATAATATACATAC [CACACA_site1933] | 9.84 ± 0.16
2 | ATCAAATAGAGACACACACACCTAAACATAAAAGAA [CACACA_site7321] | 9.78 ± 0.48
3 | TTTAAAACCTTACATACACACAAATATGTAAATATA [CACACA_site6464] | 8.75 ± 0.42
4 | TATATATATGGACACACACACATATATATATATTTT [CACACA_site5409] | 9.67 ± 0.23
5 | TATAAATATACACCCACACACATATATATATATATA [CACACA_site3745] | 9.94 ± 0.16
6 | AGCACGCACAGACACACACACATATTTATATTTATA [CACACA_site6291] | 9.72 ± 0.39
7 | GAGCACCAAAATATATGTACATATGATAAATGTGAA [XGTACX_site1130] | 8.96 ± 0.51
8 | ATATAAATAACGTGTACACACATATGTATTTATATA [CACACA_site6520] | 9.12 ± 0.31
9 | AAAAAAAAAACATACACACACATATAGATTTATATG [CACACA_site6847] | 9.31 ± 0.35
10 | CATATAAAAATGTGCACACACACACCGATATATATT [CACACA_site4940] | 9.95 ± 0.17
11 | GGAACAAATAATATCACACATATATATATATATATA [CACACA_site5670] | 10.2 ± 0.41
12 | AAAAAAATTACATATCCATTTTAACATAATAAATAG [GTGCAC_negctrl_site618] | 8.33 ± 0.45
13 | ATAATCCACAAGCACACACACACACCCATATATATA [CACACA_site1268] | 10.1 ± 0.35
14 | TAAATAAGCACATACACACATACATACATACATAAA [CACACA_site4017] | 9.44 ± 0.38
15 | ACTAAATAAATAAATATAATATATAAATATGTATGT [TGCATGCA_negctrl_site583] | 8.78 ± 0.43
16 | ATATATTTCAAAGGGGTGCAGGCATATTTAAGCAAA | 8.69 ± 0.49
17 | ACAAAAGGGGAATACACACACATATATAAATAAATA [CACACA_site7111] | 9.59 ± 0.6
18 | TATATAAATATACACCCACACACATATATATATATA [CACACA_site9247] | 9.61 ± 0.28
19 | CACATACAGACATACACACACATATATATTAATATA [CACACA_site546] | 9.56 ± 0.41
20 | AAAAAAAACAAATACACACGCACACCGAAAAAAAAA [CACACA_site803] | 9.6 ± 0.39
21 | TAGATACAGAAACACACACACACATACATATATACA [CACACA_site3437] | 9.97 ± 0.24
22 | TACACCCAGAAATGCACACACATATATATATATATA [CACACA_site5289] | 10.26 ± 0.071
23 | TACACCCACCAACACACACACACACTAATAAAAAAA [CACACA_site8060] | 10.1 ± 0.44

Row | Sequence | gcPBM binding intensity (ln)
24 | AAAAAAAAAAAAAACACACACACACGCACATATACA [CACACA_site7288] | 10.1 ± 0.3
25 | ATAGTTACACGCCAAAAAAAAAAAAAAAAAAAAAAA [CACACA_negctrl_site1133] | 8.21 ± 0.42
26 | ATACATACATACATACGTACATATGTATATATATAT [XGTACX_site8498] | 9.23 ± 0.14
27 | AAATAAAATAAAACAACACACACGAATGTATAAATA [CACACA_site885] | 9.45 ± 0.33
28 | CACAGACACGGACACACACACACAAAAAAAAAAAGA [CACACA_site4436] | 10.1 ± 0.55
29 | ATATATTACAATATATGTACTTAATTTGCTTAAATA [XGTACX_site7912] | 8.6 ± 0.52
30 | TGGGAATAAAAACACACACACACACCGATATATATA [CACACA_site5875] | 10.1 ± 0.41
31 | AGTATACACAGACACACACACACATATATATATATA [CACACA_site8510] | 10.3 ± 0.42
32 | AGAACCATATATAAATGTACATGTTAATATGAATAA [XGTACX_site130] | 8.93 ± 0.42
33 | GGAGCACCCAGACACACACACACATATATATATATA [CACACA_site336] | 10.4 ± 0.19
34 | AATAATTGTTAAAGCTGTACAATACTTATATAAGAA [XGTACX_site5729] | 8.77 ± 0.45
35 | CGCGCACACGGACACACACACACACGGATATAAATA [CACACA_site7102] | 10 ± 0.4
36 | AACATATATAATATTTGTACTTATATACAAAATATG [XGTACX_site7502] | 8.64 ± 0.4
37 | ATATATATATATATATGTACATATATATATAATTTT [XGTACX_site4146] | 9.34 ± 0.54
38 | GAATACATAATAACATGTACACACATTCTTCTATAA [XGTACX_site8725] | 9.01 ± 0.36
39 | AAAAAAAAAAAACATACACACATACATACCTATATA [CACACA_site6575] | 9.33 ± 0.3
40 | AGCCTCGGGGTCATATATATATATATATATATATAT [CACACA_negctrl_site512] | 10.35 ± 0.05
41 | TAAACATACCTATACACACACACACGCACACGCACA [CACACA_site6372] | 10.22 ± 0.042
42 | AATTTGATTATAAATTGTACATATATATATTAAAAG [XGTACX_site5461] | 8.66 ± 0.35
43 | TATTTATTAAGACACACACACACACGCACAAAATAA [CACACA_site6254] | 10.3 ± 0.33
44 | CAAATACACGGACACACACACACAAAAAAAAAAAAA [CACACA_site6385] | 10 ± 0.71
45 | ATAACATATTTCTTTTGTACTCAAAATAAAATTAAT [XGTACX_site2479] | 8.37 ± 0.4
46 | CAATACTATTATTATAGTACGTATAAAATTATATAT [XGTACX_site4950] | 8.71 ± 0.49

Row | Sequence | gcPBM binding intensity (ln)
47 | ATAATACCCAAGCACACACACACACCGATATATATA [CACACA_site8344] | 10.4 ± 0.2
48 | ATATATATATGAATCACACACAAAAAATATAGAGAT [CACACA_site3913] | 9.51 ± 0.41
49 | CATAAATCAGCCATAACACACATACATATATACATA [CACACA_site8025] | 9.28 ± 0.42
50 | TATGTTTTTACGTGTGTGCACTTTGTAGAGATAAGT | 9.06 ± 0.38
51 | ACAAATAAATAAAAAACACACACAAATAAATAAATA [CACACA_site8708] | 9.57 ± 0.38
52 | AAAGATAAAAAAAGTACACACACACCGATATATATA [CACACA_site9006] | 10 ± 0.14
53 | TATATATATAGACACACACACATATAAATAAATAAA [CACACA_site444] | 9.56 ± 0.34
54 | TAGAATAATCCTTACACACACACACCCACGAATAAA [CACACA_site483] | 10.1 ± 0.2
55 | CATACATACAGACACACACACATATAAATACATACA [CACACA_site6533] | 9.88 ± 0.35
56 | GAAACGATTTAATACACACACGTATTATAGATATAT [CACACA_site6666] | 9.25 ± 0.34
57 | TAAAAGGGGATATATGAACACACAAAAAAAAAATAT [CACACA_site8940] | 9.04 ± 0.64
58 | AATAATATATTTAGGGGTACATAATAATATATTTTA [XGTACX_site8366] | 8.66 ± 0.3
59 | TATATATTATGACCACCACACACCTATACGCATAAC [CACACA_site2447] | 9.44 ± 0.085
60 | ACAGAAAAAAAACACACACACATAATATACATACAT [CACACA_site1932] | 9.82 ± 0.19
61 | TCATAGTATAAACACACACACACACCCATATATATA [CACACA_site8512] | 10.1 ± 0.31
62 | TACATACATACATACACACACATATAGATTTATATA [CACACA_site6999] | 9.48 ± 0.28
63 | TAAATACATTTATGTACACACACATAGATGTATATT [CACACA_site5618] | 9.22 ± 0.36
64 | TTAATAACAAAATAAACACACATATATAAATACCCA [CACACA_site4960] | 9.11 ± 0.4
65 | TAATTATGTACTATTATACACACGTTTAATTGTAAA [CACACA_site206] | 8.74 ± 0.42
66 | TAATAATACCCAAGCACACACACACCCATATATATA [CACACA_site4831] | 10.1 ± 0.33
67 | GTTTAAAATCTTTGCACACATATAAATAAATATATT [CACACA_site2555] | 8.9 ± 0.41
68 | GTATATTTAAATAAAAGTACGTAAAGATATATTTAA [XGTACX_site8087] | 8.86 ± 0.57
69 | ATATATTTAAATAAAAGTACGTAAAGGTATATTTAA [XGTACX_site8088] | 8.88 ± 0.44

Row | Sequence | gcPBM binding intensity (ln)
70 | AAAAAAAAAAAACACACACACAAATACAAATACATA [CACACA_site415] | 9.99 ± 0.38
71 | ATATAAGTTTTTTCTCAAAAAGTATAACGAGCATGA [CACACA_negctrl_site1375] | 8.6 ± 0.4
72 | GTATATATATACCATTGTACTTTCGTAAAAATATTT [XGTACX_site4846] | 8.8 ± 0.4
73 | AGAATAAAAAGGAACACACACACACCCATATATATA [CACACA_site3590] | 10.1 ± 0.5
74 | TTCTTAATTTAAAATTGTACTTAAGTAATACTTATG [XGTACX_site3928] | 8.49 ± 0.57
75 | TATAATAAATCAAATGCACACACACTAATAAAAAAA [CACACA_site7937] | 9.63 ± 0.35
76 | TGTTTTTTATATTACTGTACATGTTTTGGAATAATA [XGTACX_site4716] | 8.75 ± 0.4
77 | TTTATAAACAAATGAACACACAAACATATATATATA [CACACA_site5713] | 9.33 ± 0.24
78 | TAAATAAGGAAGGAAACACACATTAAAAAATAAATA [CACACA_site618] | 8.84 ± 0.59
79 | ATCAAAAGAAAACACACACACATACATATATATATA [CACACA_site3795] | 10.1 ± 0.3
80 | AAATAAATAAAAAACACACACAAATAAATAAATATA [CACACA_site2249] | 9.46 ± 0.39
81 | ACCATATAAATAAACACACACACACCCATATATATA [CACACA_site2321] | 10 ± 0.36
82 | ATAATACATACATACATACACACATATATATATATT [CACACA_site3576] | 9.29 ± 0.38
83 | CACAAAAAGAAACACACACACATATATATATATATA [CACACA_site999] | 10 ± 0.37
84 | TATATATATGGACACACACACATATAAATAAATAAA [CACACA_site4406] | 9.71 ± 0.49
85 | TTGGCATACAGACACACACACACACGCCCACATATA [CACACA_site6425] | 10.1 ± 0.38
86 | TTTTTAGAAAAGGTTATAAAAAATTAATTGAAAAAA [GTGCAC_negctrl_site289] | 8.05 ± 0.47
87 | GGAATAATATAAAACACACACATAAATATAAATATA [CACACA_site3376] | 9.45 ± 0.35
88 | TATATACATAGACACCCACACACAAAAAAAAAAAAA [CACACA_site8186] | 9.43 ± 0.42
89 | ATATTTGCCCAAGATAGTACATATATATATATATAT [XGTACX_site7756] | 9.74 ± 0.2
